Compound activity deposited in PubChem by several laboratories.
In the library only some 1.8% were active in any assay of this set; here they are far more common.
Mcl-1 Bim block = human Bim-Mcl-1 interaction inhibition. inhibition, % at 10 µM. Q07820. Bead-based flow cytometry, Bim peptide-Mcl-1 binding. 190,000 tested, 0.1% active; in the data active means inhibition above about 40%;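 further: 0% = no compound tracer wells and 100% = peptide blocker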
TLR4-MyD88 BLA = TLR4-MyD88 interaction inhibition in cells | inhibition, % at 8.4 µM | HeLa CL3-4 TLR4/MyD88 BLA complementation, FRET ratio | 200,000 tested, 0.18% active | AID 861 | O00206+Q99836; in the data active means inhibition above about 25%;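 further: 0% = vehicle and 100% = reference inhibitor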
Mcl1-Bid inh = disrupts binding of human Mcl-1 to Bid peptide. inhibition, % at 21.7 µM. 220,000 tested, 0.97% active. AID 1021. Q07820. TR-FRET Mcl-1/Bid-Dy647 peptide binding, 1536-well;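 active means compounds that cut the binding signal by more than half at the single screening dose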;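 further: His-tagged Mcl-1 with europium anti-His antibody binding Bid BH3 peptide; 0% = Mcl-1 plus peptide wells and 100% = peptide-only wells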
Mcl1-Noxa inh = disrupts binding of human Mcl-1 to Noxa peptide; Q07820; TR-FRET Mcl-1/Noxa peptide binding, 2 h; inhibition, % at 21.7 µM; 220,000 tested, 1.5% active;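 active means compounds that cut the protein-peptide binding signal by more than 50% relative to plate controls in a single-dose test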;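 further: His-tagged Mcl-1 with rhodamine Noxa BH3 peptide and terbium anti-His antibody; 0% = Mcl-1 plus Noxa peptide wells and 100% = peptide-only wells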
NOD2 RIPK2 PPI = blocks binding of human NOD2 to RIPK2. CHO BLA complementation NOD2-RIPK2, CCF4 ratio. inhibition, % at 4.98 µM. O43353. 360,000 tested, 0.38% active; in the data active means inhibition above about 21%;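 further: 0% = vehicle only and 100% = reference blocker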
TLR9-MyD88 inh = TLR9-MyD88 interaction inhibition. Q9NR96+Q99836. CHO BLA complementation TLR9-MyD88, CCF4 FRET ratio. inhibition, % at 4.98 µM. 340,000 tested, 0.21% active. AID 504734;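 active means inhibition above the mean over all tested compounds plus 3 SD, cut at about 21% in these data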;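 further: 0% = DMSO only wells and 100% = clavulanate BLA inhibitor control wells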
Starred values were filed as active, the others as inactive; x = no result shown.

SMILES	Mcl-1 Bim block	TLR4-MyD88 BLA	Mcl1-Bid inh	Mcl1-Noxa inh	NOD2 RIPK2 PPI	TLR9-MyD88 inh
CCc1ccc(NC(=O)NCC2CCN(c3ccc(OC)cc3)C2)cc1 (stereo not drawn)	x	x	-129	73*	-1	-14
Cc1c(O)cc2c(c1O)C(=O)CC(c1ccc(O)cc1)O2 (stereo not drawn)	1	-16	65*	86*	-13	-2
CCOc1ccccc1N(C)S(=O)(=O)c1ccc2[nH]cc(C(=O)N(CCOC)CCOC)c(=O)c2c1	x	x	x	x	-2	4
O=c1oc2ccccc2c(Nc2ccc3ccccc3c2)c1[N+](=O)[O-]	0	-8	39	67*	14	-6
COc1cc(/C=C(\C#N)C(=O)Nc2cccc3ncccc23)cc(OC)c1OC	-6	-5	-7	21	-3	-7
O=C(Nc1cccc(/C=C/c2nc3ccccc3c(=O)[nH]2)c1)c1ccccc1Cl	x	x	10	-3	-9	-3
Cc1cc(NS(=O)(=O)c2ccc(Nc3nc(-c4ccc(O)cc4)cs3)cc2)no1	0	-21	-39	69*	-8	4
COc1ccc2c(c1)c1ccc3c(c1n2C)C(=O)C=CC3=O	x	x	33	102*	2	1
COc1c(-c2ccc(O)c(O)c2)oc2cc(O)cc(O)c2c1=O	x	x	-61	56*	4	10
O=C(NC(=S)N1CCCc2ccccc21)c1ccc(Cl)cc1	-5	-14	-53	51*	-7	-10
COc1cc(CNCc2ccc(SC)cc2)cc(OC)c1	-4	-3	51*	25	-2	-4
Nc1ccc(-c2nc3ccc([N+](=O)[O-])cc3[nH]2)cc1	2	-14	-20	51*	1	18
CC(=O)c1ccc2c3c(cccc13)C(=O)N(c1c(C)nn(C)c1C)C2=O	4	13	-44	14	0	6
O=C(N/N=C/c1ccco1)c1cccc(N2Cc3ccccc3C2)c1	0	-12	-7	75*	1	6
COc1ccc(N=C2NC(=O)/C(=C/c3ccco3)S2)cc1	x	x	-37	-4	-7	-1
O=C(CSc1nnc2c(n1)[nH]c1ccccc12)Nc1ccc2c(c1)OCO2	-5	6	45	83*	1	5
NC(=S)Nc1cccc(-c2n[nH]c(=S)o2)c1	x	x	-48	18	5	7
Cc1cc(C)n2c(SCC(O)=C(C#N)c3nc4ccccc4[nH]3)nnc2n1	x	x	x	x	-11	-12
O=C(O)C(c1ccccc1)C(O)c1ccc2c(c1)OCO2 (stereo not drawn)	x	x	x	x	3	-4
O=[N+]([O-])c1ccc2c(c1)ncn2CCc1ccccc1	x	x	x	x	-10	5
O=[N+]([O-])c1cc(/C=N/n2c(-c3cccnc3)n[nH]c2=S)ccc1Cl	0	1	-25	70*	0	-7
CCS(=O)(=O)Nc1ccc(C(=O)OC)cc1	0	6	2	9	1	1
O=C(C1CCCN(Cc2ccccc2F)C1)N1CCCCC1 (stereo not drawn)	x	x	x	x	0	-8
O=C(O)c1ccc(NC2=C(Cl)C(=O)c3ccccc3C2=O)cc1	x	x	5	53*	-9	4
O=C(NC(=S)Nc1cccc(S(=O)(=O)NC2=NCCC2)c1)c1cc(-c2ccco2)nc2ccccc12	x	x	-47	65*	-3	-7
SMILES	Mcl-1 Bim block	TLR4-MyD88 BLA	Mcl1-Bid inh	Mcl1-Noxa inh	NOD2 RIPK2 PPI	TLR9-MyD88 inh
NC(=O)c1c(NC(=O)CSc2nnc(-c3ccco3)n2-c2ccccc2)sc2c1CCC2	2	12	-54	88*	-6	3
O=C1Nc2cc(Cl)cnc2N2CCCC12 (stereo not drawn)	1	11	-17	60*	-13	7
COc1ccc(C(=O)Nc2nc3cc(OC)c(OC)cc3c(=O)[nH]2)cc1	10	-5	99*	-8	14	6
COc1cc(OC)c(C#N)c(S(=O)(=O)Cc2ccccc2)c1	-3	-7	-12	12	-2	8
O=C(/C=C/c1ccco1)Nc1ccc(N2CCCC2)cc1	-2	-3	-61	64*	-1	2
O=C(Cc1ccc(Cl)cc1)NC1CCCCCC1	x	x	x	x	3	10
Cc1cccc(C(=O)N=c2c(C#N)cc3c(=O)n4cccc(C)c4nc3n2Cc2ccco2)c1	0	-7	0	86*	0	-5
CCC(=O)N1CCN(c2ccc(NC(=O)COc3ccccc3Cl)cc2)CC1	-2	-10	-89	17	-4	-6
C=C1C(=O)OC2CC1C(OC(C)=O)CC(C)=CCCC(C)=CCCC2(C)O (stereo not drawn)	x	x	x	x	10	x
C#CCOCCOCCOCCNc1nc(N2CCN(C(=O)[C@H]([C@@H](C)CC)n3cc([C@@H](N)CC(C)C)nn3)CC2)nc(N2CCN(C(=O)[C@H](Cc3ccc(O)cc3)n3cc([C@@H](N)CC(C)C)nn3)CC2)n1	-2	6	60*	21	x	x
CNC(=O)C1(C)Cc2c(-c3ccc(NC(C)=O)cc3)ccnc2O1 (stereo not drawn)	x	x	x	x	4	x
COC(=O)c1ccc2c(=O)n(CC3CCCO3)c(SCC(=O)Nc3ccc(OC)cc3OC)nc2c1 (stereo not drawn)	x	x	57*	-39	-7	2
Cc1ccc(S(=O)(=O)Nc2csc(C)c2C(=O)O)cc1	x	x	19	54*	x	x
CCCCn1c(N)c(N(CC(C)C)C(=O)CSc2ccccc2C)c(=O)[nH]c1=O	x	x	x	x	-8	4
SC(COCc1ccccc1)CN1CCN(Cc2ccc3c(c2)OCO3)CC1 (stereo not drawn)	-1	5	-55	-5	0	-7
O=C(OCn1ncc(Cl)c(Cl)c1=O)c1ccc(C(F)(F)F)cc1	-1	13	-5	1	3	8
C#CCOCCOCCOCCNc1nc(N2CCN(C(=O)[C@H](CCCCN)n3cc([C@@H](N)C(C)CC)nn3)CC2)nc(N2CCN(C(=O)[C@H](CCCCN)n3cc([C@@H](N)CC(C)C)nn3)CC2)n1 (stereo partly drawn)	-2	-3	31	14	-5	1
CC(C)(C)c1ccc(/C=N/NC(=S)Nc2cccnc2)cc1	-1	9	-91	-23	x	x
N#CCCN(Cc1cccnc1)C(=S)NC(=O)C1CC1	-3	9	-28	-2	x	x
O=C1C(=Cc2cccn2-c2ccc(O)cc2)C(=O)c2ccccc21	1	7	70*	1	-14	6
CN1/C(=C\C(=O)c2ccco2)C(C)(C)c2ccccc21	-1	7	26	17	4	8
CC(=O)N1CCN(c2ccc(Nc3ncnc4c3oc3ccccc34)cc2)CC1	2	-6	20	68*	7	-11
O=C(CSc1ccc(S(=O)(=O)N2CCCC2)cn1)Nc1ccc([N+](=O)[O-])cc1C(F)(F)F	x	x	x	x	2	0
COc1ccc(C(C)=O)cc1COC(=O)c1ccc(OCc2c(C)noc2C)cc1	7	-2	52*	-80	-3	-11
CC(C)NC(=O)c1sc2nc(-c3cccs3)cc(-c3cccs3)c2c1N	2	5	17	52*	x	x
COc1cc(CNCc2ccncc2)cc(Br)c1OCc1ccccc1F	0	5	55*	36	-10	-4
COc1cc2[nH]c(=S)n(C3CC3)c(=O)c2cc1OC	1	-9	-59	23	-4	2
Cc1cc(C)c(S(=O)(=O)NCc2cn3c(C)csc3n2)cc1C	0	-8	3	76*	-12	-4
